# Source: PubChem
# This is a sample that favours compounds with a hit; in the whole collection about 9.2% have one here.
# SMN2 splice enh = SMN2 splice variant enhancement | 210,000 compounds, 2.8% hits | HEK293 SMN2-luciferase splicing reporter, luminescence, 30-36 h | Potency, µM (series often up to 46.1 µM), inactives show top-dose activity change, positive = activation, most hits filed as activators | AID 1458; further: % of control where 0% means no effect; nearly all actives have a fitted effect of over 55% in size
#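 HEK293 cells carry an SMN2 […]–luciferase reporter in which exon 7 inclusion puts luciferase in frame. Cells were plated 10-12 h before compound addition, then incubated 30-36 h at 37C. ONE-Glo luminescence was read; sodium butyrate at 4.5 mM final served as control.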
# Rab9 promoter act = Rab9 promoter activation; Huh7 Rab9 promoter-luciferase reporter, luminescence, 24 h; Potency, µM (titrated, usually from 9.22 µM), for the others: top-dose activation, negative = inhibition, most hits filed as activators; 320,000 compounds, 2.8% hits; further: % of control where 0% means no effect; nearly all actives have a fitted effect of over 60% in size
#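 Steps: seed 1500 Huh7 Rab9-luc cells per well, rest 2 h at 37 °C; add compound in DMSO; incubate 24 h; add luciferase reagent, 10 min ambient; read luminescence.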
# FLuc modulator = inhibits or activates purified firefly luciferase, miR-21 counter-screen; purified FLuc, Km substrates, luminescence inhibition; 360,000 compounds, 6.9% hits; Potency, µM (doses to about 57.5 µM), without a hit: at the highest dose activity change, negative = inhibition, most hits filed as inhibitors; P08659; AID 588342;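 further: plate controls were vehicle for no effect and reference inhibitor for full effect; nearly all actives have a fitted effect of over 55% in size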
# Target sequence (P08659 whole entry, looked up): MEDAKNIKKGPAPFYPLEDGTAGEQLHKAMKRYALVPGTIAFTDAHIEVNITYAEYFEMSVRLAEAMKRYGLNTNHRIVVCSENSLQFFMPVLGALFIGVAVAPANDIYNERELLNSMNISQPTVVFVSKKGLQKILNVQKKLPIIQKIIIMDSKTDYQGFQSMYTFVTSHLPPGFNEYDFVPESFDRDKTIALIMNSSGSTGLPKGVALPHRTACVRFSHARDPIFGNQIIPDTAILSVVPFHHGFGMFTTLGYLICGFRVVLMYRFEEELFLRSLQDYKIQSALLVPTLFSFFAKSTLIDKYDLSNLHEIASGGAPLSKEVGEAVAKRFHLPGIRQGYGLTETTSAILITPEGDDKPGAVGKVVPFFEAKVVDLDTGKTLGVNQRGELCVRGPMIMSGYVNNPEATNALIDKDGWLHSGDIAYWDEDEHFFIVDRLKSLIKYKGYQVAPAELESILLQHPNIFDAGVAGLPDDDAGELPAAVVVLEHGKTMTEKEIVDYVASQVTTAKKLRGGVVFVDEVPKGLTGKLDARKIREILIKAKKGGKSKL
#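 Biochemical qHTS of compounds, final roughly 60 µM downward over six points, against 10 nM purified firefly luciferase using Km concentrations of substrates (10 uM D-luciferin, 10 uM ATP) in Tris acetate pH 7.5 buffer; luminescence output.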
# ELG1 genotox = inducers of genotoxicity in HEK293T ELG1-luciferase cells; 330,000 compounds, 1.3% hits; Potency, µM (top dose mostly 46 µM), inactives show at the highest dose activity change, positive = activation, usual class: activators; HEK293T ELG1-luciferase reporter, luminescence, 16 h; further: % of control where 0% means no effect; nearly all actives have a fitted effect of over 60% in size
#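 Step 1: seed 2,000 HEK293T ELG1-luciferase cells per well. Step 2: add compound or DMSO, incubate 16 hr at 37 °C. Step 3: ONE-Glo, 30 min at room temperature, read luminescence.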
# ELG1 DNA repair = inhibitors of ELG1-dependent DNA repair in HEK293T cells | HEK293T ELG1-luciferase reporter, luminescence, 16 h; DNA damage induced by 5-fluorouridine | Potency, µM (doses to about 46.1 µM), without a hit: top-dose activity change, negative = inhibition, actives largely listed as inhibitors | 330,000 compounds, 2.3% hits; further: on the % scale 0 is the no-effect control and ±100 the full control effect; nearly all actives have a fitted effect of over 55% in size
#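 Luminescence from the luciferase reporter, measured 30 min after ONE-Glo reagent at room temperature, was the read-out. Beforehand, 2,000 cells per well were exposed for 16 hr at 37 °C to 5-fluorouridine together with compound or vehicle.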
# NPC1 prom act = activators of NPC1 promoter; AID 485313; Potency, µM (series often up to 9.22 µM), for the others: at the highest dose activation, usual class: activators; Huh7 NPC1 promoter luciferase reporter, 24 h; 320,000 compounds, 2.4% hits; further: % of control where 0% means no effect; nearly all actives have a fitted effect of over 60% in size
#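 Luciferase expression driven by the NPC1 promoter was measured in stably transfected Huh7 cells after a 24 h compound incubation, using a luciferase reagent and a luminescence read.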
# An asterisk follows results filed as active; ? = inconclusive; . = no result shown. The call rests on the fitted dose curve; in most records, active means well fitted curve in the direction sought with a large enough effect; inconclusive means small, poorly fitted or top-dose-only effect, or another doubt; inactive means no such curve, though single readings can be large; an effect the other way counts as inactive or inconclusive. Potency means the concentration at half of the fitted maximal effect.
SMILES,SMN2 splice enh,Rab9 promoter act,FLuc modulator,ELG1 genotox,ELG1 DNA repair,NPC1 prom act
CCOC(=O)c1c(C)[nH]c(C(=O)OCC(=O)Nc2sc(C(=O)N(C)C)c(C)c2C(=O)OCC)c1C,.,-2%,4%,-37%,12µM*,-5%
O=S(=O)(Cc1cc(-c2ccccc2)no1)c1ccccc1,?,?,27µM*,?,?,?
O=c1[nH]c(-c2cccnc2)nc2ccccc12,1%,-7%,-2%,0%,11%,0%
COc1ccc2c(c1)CC/C(=C\c1ccc(OC)c(Cn3cccn3)c1)C2=O,-48%,8%,13µM*,-22%,?,-3%
CC(=O)Nc1ccc(C(=O)Nc2nc(-c3ccccn3)cs2)cc1,11%,-14%,?,-9%,?,-5%
CCOC(=O)c1c(NC(=O)COC(=O)c2cccnc2OCC)sc(C(=O)N(CC)CC)c1C,.,.,.,-6%,7.3µM*,.
C/C(CC(=O)Nc1ccccn1)=N\NC(=O)C(=O)Nc1cccc(C)c1,-1%,-2%,-18%,2%,14%,1%
CCN(Cc1ccccc1)C(=O)CCc1nc(CN2CCN(C(=O)c3ccc([N+](=O)[O-])cc3)CC2)no1,.,-3%,-1%,-3%,-2%,-3%
COc1ccc(/C=N/Nc2nc(N3CCCCC3)nc(N3CCCCC3)n2)cc1[N+](=O)[O-],-9%,-6%,-6%,-8%,?,-2%
N/C(=N\OC(=O)c1ccccc1[N+](=O)[O-])c1cccnc1,24%,22%,?,?,?,16%
COCCN=c1scc(-c2ccco2)n1/N=C/c1ccc(O)c(O)c1O,7%,-5%,17µM*,9%,20%,-4%
C=CCn1c(SCC(N)=O)nc2sc3c(c2c1=O)CCC3,.,-2%,1%,3%,-14%,-2%
CN(c1ccc(C(=O)Nc2ccc3c(c2)OCO3)cc1)S(C)(=O)=O,.,4µM*,12µM*,15%,?,2.8µM*
CCc1ccc(NC(=O)c2ccc3c(c2)c(C)c(C)n3Cc2ccccc2)cc1,.,.,-14%,.,.,.
COc1ccc(NC(=O)N2CCC3(CC2)CCN(C(=O)c2cccn2C)CC3)cc1,-40%,.,.,.,.,.
N#CCc1cnc2ccccc2n1,.,1%,0%,0%,15%,-3%
CCOC(=O)c1sc(NC(=O)Nc2ccccc2)cc1C,3.2µM*,0.71µM*,0.48µM*,?,?,1.3µM*
CC1(C)C[C@@H]2C(=O)CCC3O[C@@]3(C)CCC21 (stereo not given in full),-2%,.,.,.,.,.
COCCn1c(SCC(=O)c2[nH]c(C)c(C(C)=O)c2C)nc2ccccc21,-12%,1%,-1%,-2%,26µM*,-3%
Cc1ccc(S(=O)(=O)NCCC(=O)NC(C)CCc2ccccc2)cc1 (stereo not given),.,-11%,4%,3%,-13%,-1%
CCN1CCc2c(sc(NC(=O)C3COc4ccccc4O3)c2C(N)=O)C1 (stereo not given),.,?,-3%,18µM*,?,?
Cc1ccc(-c2cc(N)n(-c3ccccc3)n2)cc1,11µM*,2.8µM*,1.7µM*,?,?,1.1µM*
CCOC(=O)CC1COCCN1Cc1cn[nH]c1-c1cc(OC)c(OC)c(OC)c1 (stereo not given),.,-1%,3%,?,?,0%
Cc1cc(/C(N)=N/OC(=O)c2cccc(Cl)c2)no1,.,15%,6.7µM*,?,?,2%
O=C(CSc1nccn1Cc1ccco1)Nc1ccc(F)cc1,.,3%,-13%,?,-4%,-3%
SMILES,SMN2 splice enh,Rab9 promoter act,FLuc modulator,ELG1 genotox,ELG1 DNA repair,NPC1 prom act
COc1ccc(-c2cc(C(=O)OCC(=O)Nc3ccc4c(c3)OCO4)c3ccccc3n2)cc1,13µM*,21%,?,0%,?,22%
CN(Cc1ccccc1)Cc1c(O)ccc2ccccc12,.,0%,27µM*,-3%,2%,-1%
Cc1cc(-c2ccccc2)c2c(n1)sc1c(O)cc(=O)[nH]c12,.,6%,-1%,0%,6%,-1%
Cc1ccc(Cc2nc3ccccc3nc2SCC(=O)Nc2ccc3c(c2)OCO3)cc1,.,.,4%,.,.,.
Cc1ccc(Nc2nc3ccc(Cl)cc3n3cnnc23)cc1F,.,-3%,0%,0%,-2%,2%
C=CCN1C=CC(=C/C=C(/C#N)C(=O)OCC)C=C1,1.4µM*,2µM*,2.4µM*,7.3µM*,?,2.5µM*
CCc1ccc(CNC(=O)c2sc3ncccc3c2-n2c(C)ccc2C)cc1,.,.,-8%,.,.,.
O=C(CSc1ccc(-c2cccs2)nn1)N1CCCCCC1,?,24%,?,9%,?,17%
CC(=O)C(C)Oc1ccc2c3c(c(=O)oc2c1)CCCCC3 (stereo not given),?,2.8µM*,21µM*,9.2µM*,?,?
CCN(c1ccc(C)cc1C)S(=O)(=O)c1nnc(NC(=O)c2ccccc2OC)s1,.,.,5%,.,.,.
COc1ccc(C(=O)Nc2nc3ccc4nc(C)sc4c3s2)cc1,-6%,1%,-10%,2%,1%,5%
Cn1c(=O)c2[nH]c(-c3ccccc3O)nc2n(C)c1=O,-2%,-5%,-17%,-6%,0%,25%
CC(C)Cn1c(=O)c2ccccc2n2c(CCC(=O)Nc3cccc(Cl)c3)nnc12,6%,.,-2%,.,.,.
Cc1cccc2nc(COc3ccc4ccccc4c3Br)cn12,.,3.2µM*,2.4µM*,?,?,3.5µM*
O=C(Nc1ccc(F)cc1)Nc1nnc(-c2ccncc2)s1,-60%,-13%,-12%,-13%,?,-3%
O=c1[nH]c2ccccc2nc1/C=C(\O)c1cccs1,.,3.2µM*,?,?,?,4µM*
CCn1cnc2sc(C(=O)Nc3ccc4c(c3)OCO4)c(C)c2c1=O,13µM*,2.8µM*,11µM*,8.9µM*,?,?
CCOC(=O)N1CCN(C(=O)/C(=C/c2cccs2)NC(=O)c2ccc(OC)c(OC)c2)CC1,.,0%,-1%,-9%,-12%,-1%
CC(=O)N/C(=C\c1ccccc1)C(=O)OCC(=O)Nc1cc(S(=O)(=O)N(C)C)ccc1C,.,2%,3%,-1%,4%,0%
COc1ccc(-c2c(=O)n(OCc3ccccn3)c3ccccc3[n+]2[O-])cc1OC,-29%,-5%,0%,-5%,13µM*,-1%
COc1ccc(C2c3c(n(C)c4ccccc34)C(=O)N2CC(=O)Nc2cccc(Cl)c2)cc1 (stereo not given),.,.,-12%,.,.,.
O=C(NC1=NCCS1)C12CC3CC(C1)CC(C(=O)NC1=NCCS1)(C3)C2,-12%,-5%,1%,-23%,23µM*,2%
